# Source: PubChem BioAssay (National Center for Advancing Translational Sciences (NCATS))
# Only some compounds are listed: those with a hit (about 0.57% of all), similar ones and a draw of the others.
# 12-hLO inh – 12-hLO (ALOX12) enzyme inhibition. purified 12-hLO, xylenol orange hydroperoxide absorbance. Potency, µM (highest dose often 57.1 µM), for the others: at the highest dose activity change, negative = inhibition, actives largely listed as inhibitors. P18054. hit rate 0.12% among 150,000. AID 1452; also: potency is read from the fitted curve at half-maximal effect; nearly all actives have a fitted effect of over 55% in size
# Target sequence (P18054 whole entry, looked up): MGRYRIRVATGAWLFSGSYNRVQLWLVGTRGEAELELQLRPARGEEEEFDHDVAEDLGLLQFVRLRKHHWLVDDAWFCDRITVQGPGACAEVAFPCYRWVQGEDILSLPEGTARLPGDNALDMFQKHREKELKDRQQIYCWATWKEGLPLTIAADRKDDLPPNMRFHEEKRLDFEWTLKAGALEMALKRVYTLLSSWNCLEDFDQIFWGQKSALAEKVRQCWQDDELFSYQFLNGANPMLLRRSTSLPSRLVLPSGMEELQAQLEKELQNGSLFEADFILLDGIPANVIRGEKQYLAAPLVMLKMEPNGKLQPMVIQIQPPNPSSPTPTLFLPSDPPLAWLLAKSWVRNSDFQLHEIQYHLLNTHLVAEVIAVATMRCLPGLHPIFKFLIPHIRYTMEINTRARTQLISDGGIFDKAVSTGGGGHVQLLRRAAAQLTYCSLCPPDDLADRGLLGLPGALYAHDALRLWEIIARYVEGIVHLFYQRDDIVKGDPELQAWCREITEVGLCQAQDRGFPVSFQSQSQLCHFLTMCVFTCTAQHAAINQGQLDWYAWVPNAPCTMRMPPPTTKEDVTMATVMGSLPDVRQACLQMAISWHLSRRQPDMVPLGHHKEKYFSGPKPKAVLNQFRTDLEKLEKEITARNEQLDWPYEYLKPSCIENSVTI
#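 Hydroperoxide output read as Fe(III)-xylenol orange absorbance, 573-to-405 nm ratio, after 30 min reaction with 40 uM arachidonic acid. Enzyme: 150 nM purified human 12hLO, 15 min compound preincubation; 25 mM Hepes pH 7.0, room temperature.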
# ALOX15B inhib – inhibitors of human 15-lipoxygenase 2 (ALOX15B); hit rate 0.56% among 110,000; O15296; purified 15hLO-2, xylenol orange hydroperoxide absorbance; Potency, µM (top dose mostly 57.1 µM), for inactives: at the highest dose activity change, negative = inhibition, actives largely listed as inhibitors; AID 881; also: potency is read from the fitted curve at half-maximal effect; nearly all actives have a fitted effect of over 60% in size
#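 Enzyme 50 nM, AA 45 uM, 25 mM Hepes pH 7.5 + 0.01% Triton X-100; cpd preinc 15 min RT, rxn 90 min RT; stop/detect with 200 uM XO + 300 uM Fe(II) in 50 mM H2SO4, 30 min; A573/A405.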
# IMPase Li inh – cell-permeable IMPase inhibitors with lithium potentiation. CHO-M1 cells, IP1 TR-FRET (IP-One), carbachol + lithium. AID 1457. hit rate 0.35% among 210,000. Potency, µM (highest dose often 59.4 µM), without a hit: at the top dose activity, negative = IMPase inhibition, usual class: inhibitors;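 also: IP1 builds up when IMPase is blocked and the TR-FRET signal falls; potency is read from the fitted curve at half-maximal effect; plate controls were basal vehicle for no effect and high inhibitor control for full effect; nearly all actives have a fitted effect of over 50% in size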
#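 Readout is a homogeneous TR-FRET IP1 immunoassay (Ex 320, Em 665 and 620), where raised cytosolic IP1 lowers signal. Cells were CHO-M1 treated 30 min at 37C with test compounds plus a little lithium; AC50 values came from Hill-equation fitting.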
# IMPase cell inh – membrane-permeable compound that blocks inositol monophosphatase. P97697. CHO-M1 cells, IP1 accumulation, HTRF TR-FRET ratio. inhibition (IP1 accumulation), % at 46.1 µM. 120,000 tested, under 10 active. AID 901; active = well fitted curve in the direction sought with a large enough effect in the signal ratio, not every such curve was filed as active; inconclusive = small, poorly fitted or top-dose-only effect, or a change in a side signal; inactive = no such curve, though single readings can be large or run the other way; the % refers to the signal ratio;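 also: cells stimulated with carbachol in lithium chloride buffer; plate controls were DMSO basal wells for no effect and reference inhibitor wells for full effect; higher means more IMPase inhibition seen as more IP1 and lower FRET ratio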
#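 The IP-One HTRF competitive assay in carbachol-stimulated CHO-M1 cells quantifies cellular IP1. Compounds spanned up to 46 uM final, and activity is expressed as AC50 from concentration-response fits of the ratio and donor data.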
# An asterisk follows results filed as active; ? = inconclusive; · = no result given; [ ] = remark or other dose. Unless noted, calls follow the shape of the dose curve; as a rule, active = well fitted curve in the direction sought with a large enough effect; inconclusive = small, poorly fitted or top-dose-only effect, or another doubt; inactive = no such curve, though single readings can be large; an effect the other way counts as inactive or inconclusive. Unless noted, % is scaled to controls: 0 for no effect and ±100 for the full control effect.
SMILES,12-hLO inh,ALOX15B inhib,IMPase Li inh,IMPase cell inh
N#C/C(=C\c1ccc(O)c(O)c1)C(=O)NCCc1ccccc1,?,-24%,41%,16
O=c1c2oc3ccccc3c2[nH]c(=S)n1-c1ccccc1,-5%,·,8.9µM*,?
COCCCN1C(=O)C(O)=C(C(=O)c2ccco2)C1c1ccccc1 (stereo unspecified),4%,13%,7.9µM*,?
CC1(C)Cc2ccccc2-c2nc3n(c(=O)c21)CCS3,·,·,7%,·
CCCc1nc(SCC(=O)NNC(=O)c2ccc(OC)cc2)c2ccccc2n1,·,·,10µM*,·
Cc1ccc(S(=O)(=O)NNc2ccccc2)cc1,16µM*,?,-8%[38.3 µM],9
Oc1ccccc1-c1csc(-c2ccccc2)n1,·,·,19%,·
O=[N+]([O-])c1ccc(N2N=C(c3ccco3)CC2c2ccccc2)cc1 (stereo unspecified),-9%,13µM*,21%[38.3 µM],10
CC1CCCN(C(=O)CSc2cnc3ccccc3n2)C1 (stereo unspecified),-4%,-3%,3.2µM*,?
COc1cc([N+](=O)[O-])cc2sc(NC(=O)C(C)(C)C)nc12,·,·,6%,·
Cc1ccc(C2C(C#N)=C(N)SC(N)=C2C#N)c(C)c1,?,13µM*,7.9µM*,0
CN(CCO)c1nc(N)c2c(N)nc3c(c2c1C#N)CC(=O)N3C1CCCC1,-5%,·,-7%[38.3 µM],10
CC(=O)O[C@@H]1C[C@]2(C)[C@H](C[C@@H](O)[C@H]3[C@@]4(C)CC[C@@H](O)[C@@H](C)[C@@H]4CC[C@@]32C)/C1=C(\CCC=C(C)C)C(=O)O,-4%,-13%,·,11
Cc1cn(S(=O)(=O)c2ccc(Br)c3ccccc23)cn1,0%,2%,11µM*,?
CCNc1ncc2nc(-c3ccc(Cl)cc3)c(=O)n(C[C@H]3CCCO3)c2n1,·,0%,10µM*,·
O=c1c(-c2ccccc2)coc2cc(O)cc(O)c12,11µM*,5%,15%,·
CCOc1ccc(S(=O)(=O)N(CC(=O)N/N=C/c2ccc(-c3ccc([N+](=O)[O-])cc3)o2)c2ccccc2)cc1,-19%,13µM*,-26%[38.3 µM],0
CCOc1cccc(C2C(C(=O)c3ccc(C)o3)=C(O)C(=O)N2Cc2ccncc2)c1 (stereo unspecified),-3%,-9%,10µM*,?
CCOC(=O)c1c(C)nc2c(c1-c1cc(OC)ccc1OC)C(=O)c1ccccc1-2,2%,9%,16%,-10
CCn1c(-c2ccc(S(=O)(=O)N3CCOCC3)cc2)csc1=Nc1ccc(C)c(Cl)c1,·,·,·,-12
N#CC1=C2SCN(c3ccccc3)CN2C(=O)CC1c1ccccc1Cl (stereo unspecified),?,7.9µM*,8%[38.3 µM],2
Cc1ccc(NCc2ccccc2OCc2ccccc2F)cc1,-7%,5%,46%[38.3 µM],0
N#C/C(=C/c1ccc(N2CCOCC2)o1)c1nc2ccccc2[nH]1,-5%,·,29%,?
CN(C)c1ccc(N=Cc2ccco2)cc1,?,32µM*,174%[38.3 µM],71
CCCc1cc(=O)oc2cc(C)cc(O)c12,-7%,-4%,1%[38.3 µM],-24
SMILES,12-hLO inh,ALOX15B inhib,IMPase Li inh,IMPase cell inh
Cc1cccnc1NC(=O)CCCN1C(=O)c2ccccc2C1=O,2%,2%,16%[38.3 µM],0
CC(Cc1ccc(O)c(O)c1)(NN)C(=O)O (stereo unspecified),32%,30%,16%,·
O=C(CCCCCn1c(=S)[nH]c2ccc(N3CCOCC3)cc2c1=O)NCc1ccc(Cl)cc1,·,·,11µM*,·
Cc1cccc(CN2CCN(CC(=O)O)C2=O)c1,-15%,3%,11µM*,?
CCOC(=O)c1cc(-c2ccc(/C=C3/C(=O)NC(=O)C(C#N)=C3C)o2)ccc1Cl,-20%,25µM*,-20%[38.3 µM],-5
CC(C)C(OC(=O)c1cccs1)C(=O)NCc1cccs1 (stereo unspecified),-2%,-5%,25µM*,2
COc1ccc(-n2nc3cc(C)c(N)c(Br)c3n2)cc1,25µM*,10µM*,-15%[38.3 µM],-4
COc1ccc(-c2cc([C@H](O)[C@@H]3CCCCN3)c3ccccc3n2)cc1,-5%[11.4 µM],24%[11.4 µM],·,·
Cc1nc(SCCC(=O)O)c2ccccc2n1,-2%,5%,13µM*,?
COCCN=c1scc(-c2ccco2)n1/N=C/c1ccc(O)c(O)c1O,·,·,20%,·
N#CC1=C2SCN(c3ccccc3)CN2C(=O)CC1c1c(Cl)cccc1Cl (stereo unspecified),28µM*,7.9µM*,16%[38.3 µM],4
